# PubChem BioAssay AID1259336 (Sattelle Laboratory, UCL Respiratory, Division of Medicine, …, 2017)
# Calls of active or inactive are those of the source. Cut-off read from the data, not from the text of the source: active = log2 fold change growth below about -1.8; inactive = the rest.
# Test: C. elegans growth inhibition, whole organism, log2 fold change (AID 1259336);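 note: growth scored by imaging after five days at 20 °C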
# Conditions: anthelmintic screen, hits give low values
row,Structure (SMILES),log2 fold change growth
1,OC[C@H]1O[C@@H](n2c3ccc(Cl)cc3c3c(-c4cc5ccccc5o4)ncnc32)C(O)[C@H]1O (stereo not given in full),-0.877 (inactive)
2,c1ccc(C[C@@H]2CN(c3nccc(Oc4ccc(-n5ccnc5)cc4)n3)CCN2)cc1,0.11 (inactive)
3,COc1ccc(N(CCc2cccc(C)n2)C(=O)C2CCCCC2)cc1,-0.0192 (inactive)
4,Cc1cc2nc(NC(=O)C(C)(C)C)nc(Cl)c2n1Cc1ccc(Cl)cc1,0.316 (inactive)
5,Cc1ccc(S(=O)(=O)n2cc(-c3ccnc(N)c3)c3cc(Br)cnc32)cc1,-0.39 (inactive)
6,c1ccc(Oc2ccc(-c3cc(N4CCOCC4)n[nH]3)cc2)cc1,0.348 (inactive)
7,COc1cc(CN2CCC3(C=Cc4ccccc43)CC2)cc2c1OCO2,-0.677 (inactive)
8,CC(C)(C)c1cc(C(=O)Nc2cccnc2)cc(C(=O)Nc2cccnc2)c1,0.00293 (inactive)
9,Cc1cc(C)cc(COc2ccc3c(C)c(CCC(=O)O)c(=O)oc3c2C)c1,-0.0961 (inactive)
10,OCc1ccc(-c2cncc(Nc3cccc(Cl)c3)c2)cc1,-0.873 (inactive)
11,COC(=O)C1=C(C)NC(C)=C(C(=O)OC(C)C)[C@H]1c1cccc2nonc12,-2.22 (active)
12,CN1CCC(c2cc(-c3ccncc3)c(-c3ccc(F)cc3)[nH]2)CC1,-0.12 (inactive)
13,CCCn1nnc(NC(=O)COc2ccc(C3CCCCC3)cc2)n1,0.0714 (inactive)
14,COc1cccc(-n2nnnc2S(C)(=O)=O)c1,0.157 (inactive)
15,COc1ccccc1CNC(=O)c1cc(C2CC2)nc2c1cnn2C(C)C,-0.297 (inactive)
